D1 potentiator: enhances dopamine response at the human D1 receptor. HEK293 TREx D1 cells, calcium flux, dopamine EC20 potentiation. potentiation, % at 10 µM. actives 0.036% (n = 360,000). AID 504651; in the data active = potentiation above about 30%; note: 0% is about no effect
D1 ag: human D1 receptor agonism; HEK293 T-REx D1 cells, calcium flux, agonist mode; AID 504660; activation, % at 2 µM; actives 1% (n = 360,000); P21728; note: 0% is about no effect
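Tetracycline-induced HEK293 TREx D1 cells, force-coupled to calcium signalling, were dye-loaded with a no-wash calcium kit. Compound was pin-added after a 10 s baseline. Fluorescence was read kinetically at 1 cycle/s for 180 s, with calcium rises flagged as agonism.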
D1 antagonist: blocks dopamine activation of the human D1 receptor. P21728. HEK293 TREx D1 cells, calcium flux, dopamine EC80; stronger effect = lower value. activity change, negative = inhibition, % at 10 µM. actives 3.2% (n = 360,000); in the data active = activity change below about -30%; note: % is set by controls: 0 for no effect and ±100 for the full control effect
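Calcium flux readout: force-coupled, inducible Hek293 Trex D1 line, cells induced overnight at 30 C with tetracycline, dye-loaded 30–90 min at RT. Antagonism scored against EC80 dopamine challenge given 180 s after compound.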
TRHR PAM: allosterically enhances the human TRH receptor; P34981; TRHR cells, fluo-8 calcium fluorescence, EC20 TRH enhancement; enhancement, % at 2 µM; actives 0.66% (n = 360,000); in the data active = enhancement above about 30%; note: 0% is about no effect
Target sequence (P34981 whole entry, looked up): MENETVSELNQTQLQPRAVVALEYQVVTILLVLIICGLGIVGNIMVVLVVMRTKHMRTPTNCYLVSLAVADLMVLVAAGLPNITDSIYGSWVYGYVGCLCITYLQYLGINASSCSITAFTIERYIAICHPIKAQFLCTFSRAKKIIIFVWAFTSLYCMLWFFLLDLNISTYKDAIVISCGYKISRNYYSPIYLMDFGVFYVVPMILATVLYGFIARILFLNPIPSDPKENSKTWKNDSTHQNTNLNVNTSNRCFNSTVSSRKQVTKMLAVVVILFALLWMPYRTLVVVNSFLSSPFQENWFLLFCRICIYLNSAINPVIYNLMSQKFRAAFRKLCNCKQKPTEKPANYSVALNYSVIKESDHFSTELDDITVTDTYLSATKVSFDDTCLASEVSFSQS
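Enhancer read-out: after compound pinning and an initial kinetic agonist-mode read, an EC20 of TRH (10 nM final) was injected and fluo-8 calcium signal (Ex 480/Em 530) followed at 1 s/cycle for 100 cycles in TRHR-expressing cells.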
TRHR agonist: agonists of human TRH receptor; P34981; TRHR cells, calcium flux fluo-8, FDSS agonist mode; activation, % at 2 µM; actives 0.18% (n = 360,000); AID 493084; note: 0% is about no effect
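Agonist-mode FDSS calcium read (Ex 480/Em 530, 1 s cycles) in 1536-well TRHR cells with fluo-8 dye, after 10-cycle baseline and 23 nL compound addition; TRH at EC20 (10 nM final) added afterwards for the enhancer phase.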
* = called active by the depositor; / = no result given. Most compounds without a hit are left out; they make up all but 4.6% or so of the library. Cut-off read from the data, not from the text of the source, unless noted: active = activation above about 30%; inactive = the rest.

SMILES | D1 potentiator | D1 ag | D1 antagonist | TRHR PAM | TRHR agonist
O=C(Nc1ccc2c(c1)OCO2)C1CC(=O)N(CCc2ccccc2)C1 (stereo unspecified) | -6 | -2 | -38* | 3 | 0
CCN1C(=O)C(CC(=O)Nc2ccc(OC)cc2)N(CCCN2CCN(c3ccc(F)cc3)CC2)C1=S (stereo unspecified) | -6 | 11 | -43* | 0 | 1
CC(C)OC(=O)C(NC(=O)c1ccccc1)=C1CCCCC1 | -2 | 4 | -38* | -5 | -1
O=S(=O)(NCC(c1ccco1)N1CCCCC1)c1ccccc1C(F)(F)F (stereo unspecified) | -1 | 2 | -42* | -7 | 1
CCCCCCCCCCOC(=O)Cn1c(COc2ccccc2OC)[n+](C)c2ccccc21 | 17 | 183* | -23 | -26 | -1
COc1ccc(N2C(=O)Cc3ccccc3C2=O)cc1 | -1 | 2 | 4 | 8 | 1
Cc1nc2sc(C(c3ccco3)N3CC(C)OC(C)C3)c(O)n2n1 (stereo unspecified) | 7 | 0 | 4 | 31* | 0
Cc1ccc(-c2oc3ccccc3c(=O)c2O)cc1 | -5 | 30* | -26 | -11 | 6
CC1(C(=O)NC(=S)NNC(=O)c2ccncc2)CCCCC1 | -2 | 43* | -18 | -2 | 12
COc1ccc(NS(=O)(=O)c2ccc(-n3nnc4ccccc43)c([N+](=O)[O-])c2)cc1 | -11 | 36* | -3 | -9 | 2
c1cc2c3c(cccc3c1)NC1(CCCCCC1)N2 | -1 | 2 | -5 | 19 | 1
O=[N+]([O-])c1cccc(S(=O)(=O)c2ccc(NCCOCCO)c([N+](=O)[O-])c2)c1 | -3 | 8 | 1 | -11 | 1
Cn1c(=O)c2c(nc(NCc3ccccc3)n2Cc2ccccc2Cl)n(C)c1=O | -7 | -2 | -30* | 12 | 0
Cc1ccc(NC(=O)[C@H](CSCc2ccccc2)N2Cc3ccccc3C2=O)cc1 | 0 | 4 | -34* | -3 | 0
COc1ccc(NC(=O)CCCn2c(=O)c3sccc3n(Cc3ccccc3)c2=O)cc1 | -13 | 8 | -34* | -6 | 0
COc1ccc(C(=O)n2nc(-c3ccco3)nc2N)cc1OC | 0 | 1 | -8 | 7 | 0
COc1cc(/C=N\NC(=O)Cn2nnc3ccccc32)cc(OC)c1OC | -11 | 2 | 10 | 1 | 0
Cc1cc([N+](=O)[O-])nn1Cc1ccc(C(=O)N/N=C/c2ccc(F)cc2)cc1 | -4 | 0 | -4 | -4 | 0
CN(Cc1ccccc1)C(=O)c1ccc(NC(=O)Cc2cccc(NC(=O)C3CCCN(C(=O)CCc4ccccc4)C3)c2)cc1 (stereo unspecified) | -4 | 8 | -33* | 0 | 1
CCN(CC)S(=O)(=O)c1cccc(NC(=O)c2ccc(SC)cc2OC)c1 | -9 | 29 | 0 | -3 | 1
O=C(O)CSCC(=O)N(Cc1ccccc1)c1nc(-c2ccccc2)c(-c2ccccc2)s1 | -15 | 9 | -39* | 4 | -2
COc1cc(CN2CCNC(=O)C2CC(=O)NC2CCCCC2)cc(OC)c1 (stereo unspecified) | 1 | 5 | 12 | 19 | 0
COc1ccccc1N1CCN(c2ccc(N3C(=O)CCC3=O)cc2[N+](=O)[O-])CC1 | -6 | 14 | -44* | 0 | 1
CN1C(=O)C2(c3ccccc31)c1c(oc3ccccc3c1=O)C(=O)N2CCO (stereo unspecified) | -9 | 5 | -17 | 0 | 0
CC1C/C(=N/O)C(C)CN1 (stereo unspecified) | 3 | 2 | 11 | 34* | 1
SMILES | D1 potentiator | D1 ag | D1 antagonist | TRHR PAM | TRHR agonist
COc1ccc(NC(=O)N2CCN(c3cc(-c4noc(C)n4)ccc3C)CC2)c(OC)c1 | -3 | 2 | -14 | -6 | -1
COc1ccc(/C=C/C(=O)OCC(=O)Nc2cc(S(=O)(=O)N(C)C)ccc2Cl)cc1 | -11 | 8 | -34* | -2 | 0
CC(=O)Nc1ccc(NS(=O)(=O)c2ccc3c(c2)CC(C)N3C(=O)C2CCC2)cc1 (stereo unspecified) | -1 | 0 | 6 | 46* | 0
O=C(CCSc1ccccc1Cl)Nc1cccc([N+](=O)[O-])c1 | -12 | 9 | -35* | 0 | -1
O=C(Nc1cccc(Cl)c1)c1ccc2c(c1)OCCO2 | -10 | 2 | -13 | 2 | 1
O=C(O)c1ccc(-c2ccc(/C=c3/sc4nc5ccccc5n4c3=O)o2)cc1Cl | -5 | 48* | -20 | 5 | 55*
N#Cc1nc(Nc2ccc3ccccc3c2)nc(NC2CCCC2)n1 | 7 | 4 | 39 | 26 | 1
CN(C)CCNc1cc(-c2ccncc2)nc2ccccc12 | 1 | 2 | -1 | -1 | 1
Cc1cc(OCC(=O)OCC(=O)N2CCc3ccccc32)ccc1Cl | -8 | 9 | -21 | -3 | 0
CC(=O)Cn1cnc2sc(-c3ccccc3)cc2c1=O | -3 | 1 | -36* | -2 | 1
CC(=O)Nc1ccc(OS(=O)(=O)c2c(C)cc(C)cc2C)cc1 | -2 | 4 | -66* | -5 | 1
COc1ccc([C@@H]2C[C@@H](c3ccccc3)Oc3cc(OC)c(OC)c(OC)c32)cc1 | 2 | 1 | 2 | -6 | 0
CCc1ccccc1NC(=O)c1cn(C)c(=O)c2ccccc12 | 0 | -2 | -69* | -2 | 0
CN(C)n1cccc1/C=C(\C#N)S(=O)(=O)c1cccc(Cl)c1 | -8 | 6 | -35* | -10 | 0
Cc1ccc(C(=O)OCC(=O)N2CCC(Cc3ccccc3)CC2)cc1N | 3 | 7 | -7 | 9 | -1
Nc1c(C(=O)Nc2ccccc2Br)sc2nc(-c3cccs3)ccc12 | -1 | 8 | -9 | -4 | 2
OCCOCCNc1ncnc2c1cnn2-c1ccc(Cl)cc1 | 2 | 2 | 8 | -4 | 0
COC(=O)CC(c1ccc(OC)c(OC)c1)c1ccc(OC)c(OC)c1 | 6 | 2 | 10 | 2 | -2
O=C(c1cc(-c2ccccc2)nc2ccccc12)N1CCCc2ccccc21 | 2 | 6 | 10 | -13 | 1
CCN1CCN(CCNC(=O)C2CCCN(Cc3nc(-c4cccc(Cl)c4)oc3C)C2)CC1 (stereo unspecified) | -6 | 1 | -39* | 3 | 0
O=C(CCS(=O)(=O)c1cccc2nonc12)Nc1cccc(F)c1 | 0 | 1 | -4 | -3 | -1
Cc1ccccc1Cn1nc(C)c(NC(=O)c2cc3n(n2)C(C(F)F)CC(C(F)F)N3)c1C (stereo unspecified) | -2 | -1 | -51* | 6 | 0
